# Inconclusive results are not listed. Calls of active or inactive are those of the source. Unless noted, calls come from the whole dose curve; as a rule, active = well fitted curve in the direction sought with a large enough effect; inconclusive = small, poorly fitted or top-dose-only effect, or another doubt; inactive = no such curve, though single readings can be large; an effect the other way counts as inactive or inconclusive.
# Assays:
# [1] = Quantitative High-Throughput drug screen in 47 multiple myeloma cell lines against the NCATS MIPE library collection: XG1_PLB cell viability assay (AID 1919866); note: nearly all actives have a fitted effect of over 35% in size
# Method in brief: (§1)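 Myeloma cells (500/well) treated with MIPE 4.0 compounds for 48 h at 37 °C, 5% CO2. Viability read as ATP via CellTiter-Glo luminescence after 5 min at RT; DMSO-only wells = 100%, media-only = 0% viability.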
# [2] = Quantitative High-Throughput drug screen in 47 multiple myeloma cell lines against the NCATS MIPE library collection: VP6_DJ cell viability assay (AID 1919867); note: nearly all actives have a fitted effect of over 40% in size
# Method in brief: as §1
# [3] = Quantitative High-Throughput drug screen in 47 multiple myeloma cell lines against the NCATS MIPE library collection: PE2_PLB cell viability assay (AID 1919869); note: nearly all actives have a fitted effect of over 35% in size
# Method in brief: as §1
# [4] = Quantitative High-Throughput drug screen in 47 multiple myeloma cell lines against the NCATS MIPE library collection: PCM6_Riken cell viability assay (AID 1919870); note: nearly all actives have a fitted effect of over 30% in size
# Method in brief: as §1
# [5] = Quantitative High-Throughput drug screen in 47 multiple myeloma cell lines against the NCATS MIPE library collection: RPMI8226_ATCC cell viability assay (AID 1919871); note: nearly all actives have a fitted effect of over 30% in size
# Method in brief: as §1
# [6] = Quantitative High-Throughput drug screen in 47 multiple myeloma cell lines against the NCATS MIPE library collection: OPM2_DSMZ cell viability assay (AID 1919872); note: nearly all actives have a fitted effect of over 30% in size
# Method in brief: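 Approved and investigational drugs from MIPE 4.0 were added by pin tool to 500 cells per well. After 48 hours at 37C, ATP-based CellTiter-Glo luminescence indicated remaining viability.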
# [7] = Quantitative High-Throughput drug screen in 47 multiple myeloma cell lines against the NCATS MIPE library collection: KMS11_JCRBsus cell viability assay (AID 1919873); note: nearly all actives have a fitted effect of over 50% in size
# Method in brief: as §1
# [8] = Quantitative High-Throughput drug screen in 47 multiple myeloma cell lines against the NCATS MIPE library collection: KMS28BM_JCRB cell viability assay (AID 1919874); note: nearly all actives have a fitted effect of over 35% in size
# Method in brief: as §1
# [9] = qHTS drug screen for cell cycle checkpoint inhibitors in PARPi-resistant BRCA-mutant ovarian cancer cell lines. (AID 1963452; calls by dose curve); settings: PEO1/OlaR viability, CellTiter-Glo luminescence, 96 h; for Z-AUC: stronger effect = lower value
# Method in brief: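 PEO1, PEO4 and PEO1/OlaR ovarian cancer cells, 600 per well, exposed 96 h at 37C to a dilution series. Viability read by CellTiter-Glo luminescence, normalized to DMSO and empty wells; activity summarized as Z-AUC.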
# [10] = Quantitative High-Throughput drug screen in 47 multiple myeloma cell lines against the NCATS MIPE library collection: UTMC2_PLB cell viability assay (AID 1919868); settings: CellTiter-Glo ATP luminescence, 48 h; viability (% of DMSO control): at 45.8 µM (top of the series) unless noted; note: nearly all actives have a fitted effect of over 55% in size
# Method in brief: as §1
# [11] = qHTS for identification of novel therapeutic agents for treatment of microphthalmiaassociated transcription factor (MiT) renal cell carcinoma (RCC) (AID 1963991; calls by dose curve); settings: CellTiter-Glo, 48 h; for Potency: active = Z-AUC below -0.8 in all three lines; for z-score: stronger effect = lower value
# Method in brief: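 Viability of three TFE3-fusion renal carcinoma lines measured by CellTiter-Glo after 48 h treatment with each of 1912 compounds at 11 concentrations. Responses scaled between DMSO (100%) and empty wells (0%) before curve fitting.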
# [12] = qHTS profiling for inhibitors of Plasmodium falciparum proliferation (AID 504749); note: nearly all actives have a fitted effect of over 60% in size;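 for activity, negative = inhibition: 0% = DMSO vehicle and full inhibition = artemisinin control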; settings: P. falciparum in erythrocytes, SYBR Green DNA, 72 h, at 28.7 µM (top of the series)
# Method in brief: (§2)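 P. falciparum-infected erythrocytes (0.3% parasitemia, 2.5% hematocrit final) were exposed to compounds for 72 h at 37 C in 5% CO2, then lysed with SYBR Green buffer overnight at room temperature; parasite DNA fluorescence was normalized to artemisinin and DMSO controls.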
# 3D7 = assay: as above; settings: P. falciparum in erythrocytes, SYBR Green DNA, 72 h; series mostly up to 28.7 µM
# Method in brief: as §2
# 7G8 = assay: as above; settings: P. falciparum in erythrocytes, SYBR Green DNA, 72 h; series mostly up to 28.7 µM
# Method in brief: as §2
# AA1029 = assay: as above; settings: P. falciparum in erythrocytes, SYBR Green DNA, 72 h; series mostly up to 28.7 µM
# Method in brief: as §2
# AS120 = assay: as above; settings: P. falciparum in erythrocytes, SYBR Green DNA, 72 h; series mostly up to 28.7 µM
# Method in brief: as §2
# ATS189 = assay: as above; settings: P. falciparum in erythrocytes, SYBR Green DNA, 72 h; series mostly up to 28.7 µM
# Method in brief: as §2
# ATS95 = assay: as above; settings: P. falciparum in erythrocytes, SYBR Green DNA, 72 h; series mostly up to 28.7 µM
# Method in brief: as §2
# C2A = assay: as above; settings: P. falciparum in erythrocytes, SYBR Green DNA, 72 h; series mostly up to 28.7 µM
# Method in brief: as §2
# CP185 = assay: as above; settings: P. falciparum in erythrocytes, SYBR Green DNA, 72 h; series mostly up to 28.7 µM
# Method in brief: as §2
# [13] = measured here: PEO1 parental Z-AUC
# [14] = TFE3-RCC UOK109 viability, measured here: UOK109 Z-AUC
# [15] = TFE3-RCC viability, measured here: UOK124 Z-AUC
# [16] = TFE3-RCC viability, measured here: UOK145 Z-AUC
# Potency is the fitted concentration of half-maximal effect.
structure (smiles),measurement,setting,value
Nc1nc(Nc2ccc(S(N)(=O)=O)cc2)nn1C(=O)c1c(F)cccc1F,Potency,[1],2.35 µM (active)
same,Potency,[2],5.26 µM (active)
same,Potency,[3],3.32 µM (active)
same,Potency,[4],1.87 µM (active)
same,Potency,[5],18.7 µM (active)
same,Potency,[6],14.8 µM (active)
same,Potency,[7],7.43 µM (active)
same,Potency,[8],6.62 µM (active)
same,Z-AUC,[9],0.423 (inactive)
same,Z-AUC,[9]; [13],-0.334
same,Z-AUC,[9]; measured here: PEO4 Z-AUC,-0.463
C=CC(=O)Nc1cc2c(Nc3ccc(F)c(Cl)c3)ncnc2cc1C#CC(C)(C)N1CCN(C)CC1,Potency,[1],0.526 µM (active)
same,Potency,[2],0.833 µM (active)
same,Potency,[10],2.35 µM (active)
same,Potency,[4],0.662 µM (active)
same,Potency,[6],10.5 µM (active)
same,Potency,[7],1.32 µM (active)
same,Potency,[8],0.469 µM (active)
same,Z-AUC,[9],-0.203 (inactive)
same,Z-AUC,[9]; [13],-0.15
same,Z-AUC,[9]; measured here: PEO4 Z-AUC,-0.45
same,Potency,[11]; TFE3-RCC UOK109 viability,14.8 µM (active)
same,z-score,[11]; [14],-2.39
same,z-score,[11]; [15],-1.76
same,z-score,[11]; [16],-1.33
Cc1cc(Nc2nc(N[C@@H](C)c3ccc(F)cc3)c(C#N)cc2F)n[nH]1,Potency,[1],0.235 µM (active)
same,Potency,[2],4.69 µM (active)
same,Potency,[10],0.935 µM (active)
same,Potency,[4],16.6 µM (active)
same,Potency,[6],4.69 µM (active)
same,Potency,[7],0.469 µM (active)
same,Z-AUC,[9],0.0536 (inactive)
same,Z-AUC,[9]; [13],-0.395
same,Z-AUC,[9]; measured here: PEO4 Z-AUC,-0.871
Cc1[nH]c2ccccc2c1CCNCc1ccc(C=CC(=O)NO)cc1,Potency,[1],0.105 µM (active)
same,Potency,[2],0.0187 µM (active)
same,Potency,[10],0.0148 µM (active)
same,Potency,[4],0.0662 µM (active)
same,Potency,[5],0.118 µM (active)
same,Potency,[6],0.0935 µM (active)
same,Potency,[7],0.0662 µM (active)
same,Potency,[8],0.0526 µM (active)
same,Potency,[11]; TFE3-RCC UOK109 viability,0.418 µM (active)
same,z-score,[11]; [14],-1.86
same,z-score,[11]; [15],-3.24
same,z-score,[11]; [16],-1.46
CNC(=O)c1nn(C)c2c1C(C)(C)Cc1cnc(Nc3ccc(N4CCN(C)CC4)cc3)nc1-2,Potency,[1],2.64 µM (active)
same,Potency,[2],0.743 µM (active)
same,Potency,[10],8.33 µM (active)
same,Potency,[4],2.09 µM (active)
same,Potency,[5],1.48 µM (active)
same,Potency,[6],13.2 µM (active)
same,Potency,[7],1.05 µM (active)
same,Potency,[8],2.96 µM (active)
same,Potency,[9],0.549 µM (active)
same,Z-AUC,[9]; [13],-1.22
same,Z-AUC,[9]; measured here: PEO4 Z-AUC,-1.37
c1cc(-c2cnn3cc(-c4ccc(OCCN5CCCCC5)cc4)cnc23)ccn1,Potency,[1],5.9 µM (active)
same,Potency,[2],3.72 µM (active)
same,Potency,[3],3.32 µM (active)
same,Potency,[4],1.87 µM (active)
same,Potency,[5],16.6 µM (active)
same,Potency,[6],20.9 µM (active)
same,Z-AUC,[9],0.293 (inactive)
same,Z-AUC,[9]; [13],0.413
same,Z-AUC,[9]; measured here: PEO4 Z-AUC,0.377
CCNC(=O)Nc1ccc2ncc(Nc3ccc(C)cc3)nc2n1,Potency,[1],0.332 µM (active)
same,Potency,[2],0.662 µM (active)
same,Potency,[3],3.72 µM (active)
same,Potency,[4],0.935 µM (active)
same,Potency,[6],inactive
same,Potency,[7],18.7 µM (active)
CC=CC1=C(C(=O)O)N2C(=O)[C@H](NC(=O)[C@H](N)c3ccc(O)cc3)[C@@H]2SC1,Potency,[1],inactive
same,Potency,[2],2.96 µM (active)
same,Potency,[4],inactive
same,Potency,[5],inactive
same,Potency,[6],inactive
same,Potency,[7],inactive
same,Potency,[8],inactive
same,"activity, negative = inhibition",[12]; parasite line A,-3.61% (inactive)
same,"activity, negative = inhibition",[12]; parasite line B,-5.72% (inactive)
same,Potency,3D7,inactive
same,Potency,7G8,inactive
same,Potency,AA1029,inactive
same,Potency,AS120,inactive
same,Potency,ATS189,inactive
same,Potency,ATS95,inactive
same,Potency,C2A,inactive
same,Potency,CP185,inactive
CC[C@@H]1C(=O)N(C)c2cnc(Nc3ccc(C(=O)NC4CCC(N5CCN(CC6CC6)CC5)CC4)cc3OC)nc2N1C(C)C (some centres undefined),Potency,[1],0.0187 µM (active)
same,Potency,[2],1.66 µM (active)
same,Potency,[3],8.33 µM (active)
same,Potency,[4],1.87 µM (active)
same,Potency,[5],8.33 µM (active)
same,Potency,[6],0.118 µM (active)
same,Potency,[7],0.0296 µM (active)
same,Potency,[8],0.0372 µM (active)
same,Potency,[9],0.0871 µM (active)
same,Z-AUC,[9]; [13],-2.37
same,Z-AUC,[9]; measured here: PEO4 Z-AUC,-1.84
same,Potency,[11]; TFE3-RCC UOK109 viability,3.72 µM (active)
same,z-score,[11]; [14],-1.29
same,z-score,[11]; [15],-2.06
same,z-score,[11]; [16],-1.66
CN(C1CCc2c(c3ccccc3n2CC(=O)O)C1)S(=O)(=O)c1ccc(F)cc1 (centres undefined),Potency,[1],3.72 µM (active)
same,Potency,[2],0.0743 µM (active)
same,Potency,[3],inactive
same,Potency,[4],3.72 µM (active)
same,Potency,[5],inactive
same,Potency,[6],inactive
same,Potency,[8],0.296 µM (active)
COc1cc(C(=O)NS(=O)(=O)c2ccccc2C)ccc1Cc1cn(C)c2ccc(NC(=O)OC3CCCC3)cc12,Potency,[1],11.8 µM (active)
same,Potency,[2],16.6 µM (active)
same,Potency,[3],13.2 µM (active)
same,Potency,[4],13.2 µM (active)
same,Potency,[5],20.9 µM (active)
same,Potency,[7],7.43 µM (active)
same,Potency,[8],16.6 µM (active)
same,Z-AUC,[9],1.83 (inactive)
same,Z-AUC,[9]; [13],1.16
same,Z-AUC,[9]; measured here: PEO4 Z-AUC,1.3
same,"activity, negative = inhibition",[12]; parasite line A,-4.29% (inactive)
same,Potency,3D7,inactive
same,Potency,7G8,12.6 µM (active)
same,Potency,AA1029,inactive
same,Potency,AS120,inactive
same,Potency,ATS95,inactive
same,Potency,C2A,inactive
same,Potency,CP185,inactive
COc1cc(-c2nn(C3CCC(N4CCN(C(C)=O)CC4)CC3)c3ncnc(N)c23)ccc1NC(=O)c1cc2ccccc2n1C (centres undefined),Potency,[1],0.332 µM (active)
same,Potency,[2],6.62 µM (active)
same,Potency,[3],2.96 µM (active)
same,Potency,[5],18.7 µM (active)
same,Potency,[7],4.18 µM (active)
same,Potency,[8],3.32 µM (active)
same,Z-AUC,[9],-1.39 (inactive)
same,Z-AUC,[9]; [13],0.075
same,Z-AUC,[9]; measured here: PEO4 Z-AUC,-0.0545
O=C(O)CCCc1c[nH]c2ccccc12,Potency,[1],inactive
same,Potency,[2],26.4 µM (active)
same,Potency,[3],inactive
same,Potency,[6],inactive
same,Potency,[8],inactive
same,Z-AUC,[9],0.341 (inactive)
same,Z-AUC,[9]; [13],0.661
same,Z-AUC,[9]; measured here: PEO4 Z-AUC,0.6
same,z-score,[11]; [14],0.907
same,z-score,[11]; [15],0.701
same,z-score,[11]; [16],0.654

# Source: PubChem BioAssay (NCATS)
